From PubChem BioAssay (NCI)
About 83,000 compounds went through this panel and 20% of them were active in at least one assay; those are over-represented in the sample as a whole.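 Testing used 96-well plates and a 48-hour single-concentration exposure. Example: -40 means 40% of the starting cells died.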 Calls of active or inactive are those of the source. The calls were made as follows: active = growth percent below 10; inactive = the rest.

Columns and labels:
Experiment in all cases: NCI-60 one-dose screen, 48 h (100 = growth as untreated, 0 = no growth, -100 = all killed)
Details in all cases: 10 µM unless noted
[1] = system: SR leukemia
[2] = system: RPMI-8226 leukemia
[3] = system: OVCAR-8 ovarian
[4] = system: OVCAR-5 ovarian
[5] = system: OVCAR-4 ovarian
[6] = system: SK-OV-3 ovarian
[7] = system: IGROV1 ovarian
[8] = system: OVCAR-3 ovarian
[9] = system: HS 578T breast
[10] = system: NCI/ADR-RES ovarian
[11] = system: T-47D breast
[12] = system: BT-549 breast
[13] = system: SW-620 colon
[14] = system: MCF7 breast
[15] = system: HCT-116 colon
[16] = system: HCC-2998 colon
[17] = system: KM12 colon
[18] = system: MDA-MB-435 melanoma

Measured: growth

N#C/C(=C/C=C/c1ccccc1)S(=O)c1ccccc1 (centres undefined)
inactive: [3] 14.1% | [5] 18.6% | [6] 32.3% | [9] 15.8% | [10] 11.9%
active: [1] 3.12% | [2] -8.55% | [4] -55.4% | [7] 1.27% | [8] -82.2% | [11] -20.1% | [12] -77.9% | [13] -40.4% | [14] -40.2% | [15] -89.6% | [16] -88.9% | [17] -42.4%

COc1cc(/C=C/C(=O)c2ccc(-n3cc(CN4CCN(c5cc6c(cc5F)c(=O)c(C(=O)O)cn6C5CC5)CC4)nn3)cc2)cc(OC)c1OC
active: [2] 6.02%
inactive: [1] 21.3% | [3] 80.7% | [4] 92.7% | [5] 96.7% | [6] 79% | [7] 79.4% | [8] 84.9% | [9] 71.2% | [10] 85.6% | [11] 101% | [12] 92.5% | [13] 85.9% | [14] 61.4% | [15] 17.3% | [17] 87.1%

CS(=O)(=O)Nc1cc(-c2ccc3ncnc(Nc4cccc(Cl)c4)c3c2)cnc1Cl
active: [1] 0.413% | [2] -44.8% | [4] 7.66% | [6] -28.4% | [7] -25.7% | [8] -10.7% | [9] -13.6% | [11] -22.9% | [12] -15.5% | [14] 5.3% | [15] -26.9% | [16] 2.63% | [17] 5.4%
inactive: [3] 16.4% | [5] 13.7% | [10] 19.2% | [13] 11.5%

O=C1C(c2c(O)[nH]c3ncccc23)=Nc2ccccc21
inactive: [1] 82.5% | [2] 75.4% | [3] 84.4% | [4] 77.7% | [5] 80.4% | [6] 69.6% | [8] 75.8% | [9] 72.5% | [10] 82.7% | [11] 48.4% | [18] 92.9% | [13] 102% | [14] 41% | [15] 48.5% | [16] 25.3% | [17] 69.5%
active: [7] -40.9%

O=C(Nc1ncc(Cc2ccccc2Cl)s1)c1ccc2c(c1)OCCO2
inactive: [2] 19.3% | [3] 24.2% | [4] 33.2% | [5] 43.5% | [6] 32.5% | [7] 28.4% | [9] 19.8% | [10] 14.5% | [11] 33.9% | [12] 18.7% | [13] 31.9% | [14] 12.4% | [16] 19.6%
active: [1] 5.14% | [8] -14.4% | [15] 7.38% | [17] 6.53%

O=C(CSc1nc(-c2ccccc2)cn1-c1ccc(Cl)cc1)c1ccc([N+](=O)[O-])cc1
inactive: [1] 72.2% | [2] 80.4% | [3] 94.1% | [4] 95.4% | [5] 92.8% | [6] 96.6% | [8] 78.8% | [9] 62.8% | [10] 91.2% | [11] 71.3% | [12] 86.8% | [18] 83.5% | [13] 73.8% | [14] 76.1% | [15] 66.9% | [16] 99.6% | [17] 82.6%

COc1ccc(/C=N\NC(=O)c2ccc3nc(-c4ccc(Cl)cc4)[nH]c3c2)cc1
inactive: [2] 59.2% | [3] 31.3% | [4] 77.3% | [6] 72.3% | [8] 20.1% | [9] 32.3% | [10] 73.6% | [11] 23.3% | [12] 56.9% | [18] 68.5% | [13] 24.4% | [14] 16.7% | [15] 19% | [16] 51.1% | [17] 17.3%
active: [1] 0.647% | [5] -30.6%

CCOC(=O)/C(=C\c1ccccc1Cl)P(=O)(OCC)OCC
active: [1] -0.778% | [2] 7.93%
inactive: [3] 59.1% | [4] 82.4% | [5] 75.1% | [6] 95.7% | [7] 65.7% | [8] 56.1% | [9] 80.3% | [10] 44% | [11] 39.5% | [13] 46.6% | [14] 17.8% | [15] 44.2% | [16] 94.5% | [17] 52.9%
